We go through 27 molecules from PubChem BioAssay (NCATS).

Where “and” joins values, the source holds several entries; their conditions need not be identical. Identical values can stand only once. Inconclusive results are not listed. More than one record can exist for a structure, and the calls need not agree. Calls of active or inactive are those of the source. Calls follow the shape of the dose curve; as a rule, active = well fitted cell-killing curve with a large enough effect; inconclusive = small, poorly fitted or top-dose-only effect, or effect the other way; inactive = flat fitted curve, though single readings scatter.

Holding throughout (experiment): Primary qHTS to identify gynecologic anti-cancer compounds using libraries of approved drugs and bioactive compounds (AID 1345084); also: nearly all actives have a fitted effect of over 55% in size
(In general: In qHTS, concentration-response curves come from the screen itself.)

For one experiment, the system named is C33A. As to conditions: Gynecologic cancer cell panel viability, ATPlite luminescence, 48 h; series mostly up to 57.5 µM. The method, boiled down: (§1)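 Measured: luminescence after ATPlite addition (15 min, RT). Exposure: 48 h, 37 C, 5% CO2.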
The next experiment has as its system CAOV3. The conditions noted are these: Gynecologic cancer cell panel viability, ATPlite luminescence, 48 h; series mostly up to 57.5 µM. The method, boiled down: as §1
In general terms: ATP-based viability assays read luminescence as a measure of living cells.

In another experiment the test system is CASKI. The conditions noted are these: Gynecologic cancer cell panel viability, ATPlite luminescence, 48 h; series mostly up to 57.5 µM. In short, it runs like this: as §1
The next experiment deals with Es-2. The conditions noted are these: Gynecologic cancer cell panel viability, ATPlite luminescence, 48 h; series mostly up to 57.5 µM. In short, it runs like this:
as §1

The test system of the next experiment is HeLa. The conditions noted are these: Gynecologic cancer cell panel viability, ATPlite luminescence, 48 h; series mostly up to 57.5 µM. In short, it runs like this:
as §1

For a further experiment, the system named is Hek293T. The conditions noted are these: Gynecologic cancer cell panel viability, ATPlite luminescence, 48 h, control line for the selectivity index; series mostly up to 57.5 µM. In short, it runs like this:
as §1

The next experiment relates to JEG-3. As to conditions: Gynecologic cancer cell panel viability, ATPlite luminescence, 48 h; series mostly up to 57.5 µM. The method, boiled down:
as §1

Another experiment concerns OV90. As to conditions: Gynecologic cancer cell panel viability, ATPlite luminescence, 48 h; series mostly up to 57.5 µM. The method, boiled down: as §1
In a further experiment the test system is PA-1. As to conditions: Gynecologic cancer cell panel viability, ATPlite luminescence, 48 h; series mostly up to 57.5 µM. The method, boiled down: as §1
Another experiment concerns SKOV3. As to conditions: Gynecologic cancer cell panel viability, ATPlite luminescence, 48 h; series mostly up to 57.5 µM. In short, it runs like this: as §1
Potency is read from the fitted curve at half-maximal effect.

Turning to `COc1cc2c(Nc3ccc(Br)cc3F)ncnc2cc1OCC1CCN(C)CC1`, the Potency result was “inactive and 22.4 µM (active)” in the experiment on C33A; “inactive and 28.2 µM (active)” with JEG-3; “inactive and 12.6 µM (active)” with SKOV3. The Potency entry in the experiment on CAOV3, in the experiment on CASKI, in the experiment on Es-2, in the experiment with HeLa, in the experiment with Hek293T and in the experiment with OV90 was “inactive” throughout. In addition, in the experiment on PA-1, the Potency result was “inactive”.

`Nc1ccc(S(=O)(=O)Nc2ccccn2)cc1`: the Potency entry in the experiment on C33A, in the experiment with CAOV3, with CASKI, with Es-2, with HeLa and with Hek293T was “inactive” each time. Also, the Potency result with JEG-3, in the experiment with OV90, with PA-1 and with SKOV3 was “inactive” in each case.

For `CC(C)OC(=O)OCOP(=O)(CO[C@H](C)Cn1cnc2c(N)ncnc21)OCOC(=O)OC(C)C`, the Potency entry with C33A, in the experiment with CAOV3, with CASKI, with Es-2, with HeLa and in the experiment with Hek293T was “inactive” throughout. The Potency result with JEG-3, with OV90, in the experiment with PA-1 and in the experiment with SKOV3 was “inactive” throughout.

Take `CC(C(=O)O)c1ccc2c(c1)CC(=O)c1ccccc1S2` (configuration not stated): the Potency result in the experiment on C33A, in the experiment on CAOV3, in the experiment with CASKI, in the experiment with Es-2, in the experiment on Hek293T and with JEG-3 was “inactive” in each case. The Potency result in the experiment on OV90, in the experiment with PA-1 and with SKOV3 was “inactive” throughout.

Consider `O=C(O)c1cn(C2CC2)c2cc(N3CCNCC3)c(F)cc2c1=O`, for which the Potency result in the experiment with C33A, in the experiment on CAOV3, with CASKI, in the experiment with Es-2, in the experiment with HeLa and with Hek293T was “inactive” each time. In addition, the Potency result with JEG-3, with OV90, in the experiment with PA-1 and with SKOV3 was “inactive” throughout.

As for `CCCc1nc(C)c2c(=O)[nH]c(-c3cc(S(=O)(=O)N4CCN(CC)CC4)ccc3OCC)nn12`, the Potency result in the experiment with C33A, in the experiment with CAOV3, in the experiment with CASKI, with Es-2, with HeLa and in the experiment on Hek293T was “inactive” each time. The Potency entry in the experiment on JEG-3, in the experiment with OV90 and with SKOV3 was “inactive” in each case.

In the case of `Cc1ncc([N+](=O)[O-])n1CCO`, the Potency entry in the experiment on C33A, in the experiment with CAOV3, with CASKI, with Es-2, in the experiment on HeLa and with Hek293T was “inactive” in each case. For the same molecule, the Potency entry in the experiment on JEG-3, with OV90, with PA-1 and in the experiment on SKOV3 was “inactive” in each case.

Regarding `CS(=O)(=O)c1ccc([C@@H](O)[C@@H](CO)NC(=O)C(Cl)Cl)cc1`, the Potency result in the experiment with C33A, in the experiment with CAOV3, with CASKI, with Es-2, in the experiment on HeLa and in the experiment on Hek293T was “inactive” in each case. The Potency entry in the experiment with JEG-3, with OV90, with PA-1 and in the experiment with SKOV3 was “inactive” throughout.

Consider `Cc1cccc(N(C)C(=S)Oc2ccc3ccccc3c2)c1`, for which the Potency result with C33A, with CAOV3, in the experiment with CASKI, in the experiment with Es-2, in the experiment with HeLa and in the experiment with Hek293T was “inactive” each time. Moreover, the Potency entry with OV90, in the experiment on PA-1 and in the experiment with SKOV3 was “inactive” throughout.

Turning to `CC(C)OC(=O)C(C(=O)OC(C)C)=C1SC=CS1`, the Potency entry in the experiment on C33A, in the experiment on CAOV3, with CASKI, with Es-2, in the experiment with HeLa and in the experiment with Hek293T was “inactive” throughout. The Potency result with OV90 and in the experiment on PA-1 was “inactive” each time. The Potency in the experiment with SKOV3 is 25.1 µM (active).

As to `OC(Cn1cncn1)(Cn1cncn1)c1ccc(F)cc1F`, the Potency result in the experiment on C33A, in the experiment on CAOV3, with CASKI, with Es-2, with HeLa and with Hek293T was “inactive” throughout. Moreover, the Potency entry in the experiment on JEG-3, in the experiment with OV90, in the experiment on PA-1 and with SKOV3 was “inactive” each time.

With `CC(C)Cn1cnc2c(N)nc3ccccc3c21`, the Potency result with C33A, in the experiment with CAOV3, with CASKI, in the experiment with Es-2, in the experiment with Hek293T and with JEG-3 was “inactive” throughout. In addition, the Potency result with OV90, in the experiment on PA-1 and with SKOV3 was “inactive” each time.

Take `CC(C)C1CCC(C(=O)N[C@H](Cc2ccccc2)C(=O)O)CC1` (some centres not stated): the Potency entry in the experiment with C33A, with CAOV3, in the experiment on CASKI, in the experiment with Es-2, in the experiment on HeLa and with Hek293T was “inactive” in each case. For the same molecule, the Potency entry with JEG-3, in the experiment with OV90, in the experiment on PA-1 and in the experiment with SKOV3 was “inactive” in each case.

For `CC(=O)CC(c1ccccc1)c1c(O)c2ccccc2oc1=O` (configuration not stated), the Potency entry in the experiment on C33A, in the experiment on CAOV3, in the experiment with CASKI, with Es-2, in the experiment with Hek293T and in the experiment on JEG-3 was “inactive” each time. In addition, the Potency result with OV90 is “inactive”.

Consider `CN(C)CCc1c[nH]c2ccc(CS(=O)(=O)N3CCCC3)cc12`, for which the Potency result with C33A, in the experiment on CAOV3, with CASKI, in the experiment with Es-2, with HeLa and in the experiment with Hek293T was “inactive” each time. The Potency entry in the experiment with JEG-3, with OV90, in the experiment with PA-1 and with SKOV3 was “inactive” in each case.

Take `CCCc1cc(C(N)=S)ccn1`: the Potency entry in the experiment with C33A, in the experiment with CAOV3, with CASKI, with Es-2, in the experiment with Hek293T and with JEG-3 was “inactive” throughout. Also, the Potency entry in the experiment on OV90, in the experiment with PA-1 and with SKOV3 was “inactive” in each case.

As for `Cc1nnc(C(=O)NC(C)(C)c2nc(C(=O)NCc3ccc(F)cc3)c(O)c(=O)n2C)o1`, the Potency entry in the experiment with C33A, in the experiment on CAOV3, with CASKI, in the experiment on Es-2, in the experiment on HeLa and with Hek293T was “inactive” each time. The Potency result in the experiment on JEG-3, with OV90, in the experiment with PA-1 and in the experiment on SKOV3 was “inactive” throughout.

`Nc1nc(N)nc(-c2cc(Cl)ccc2Cl)n1`: the Potency result in the experiment on C33A, in the experiment on CAOV3, in the experiment on CASKI, with Es-2, in the experiment with HeLa and in the experiment with Hek293T was “inactive” each time. The Potency result in the experiment on JEG-3, with OV90, in the experiment with PA-1 and in the experiment with SKOV3 was “inactive” throughout.

Regarding `NCCCC(O)(P(=O)(O)O)P(=O)(O)O`, the Potency result in the experiment on C33A, with CAOV3, in the experiment on CASKI, in the experiment on Es-2, in the experiment on Hek293T and in the experiment with JEG-3 was “inactive” throughout. Besides, the Potency entry in the experiment with OV90, with PA-1 and in the experiment on SKOV3 was “inactive” in each case.

In the case of `CN(Cc1cc(Br)cc(Br)c1N)C1CCCCC1`, the Potency entry in the experiment with C33A, in the experiment on CAOV3, in the experiment with CASKI, in the experiment with Es-2, with Hek293T and in the experiment with JEG-3 was “inactive” each time. In addition, the Potency result in the experiment with OV90, with PA-1 and in the experiment on SKOV3 was “inactive” each time.

For the molecule `CC(N)C12CC3CC(CC(C3)C1)C2` (configuration not stated), the Potency entry in the experiment with C33A, in the experiment on CAOV3, in the experiment on CASKI, with Es-2, in the experiment with HeLa and in the experiment on Hek293T was “inactive” throughout. Besides, the Potency entry with JEG-3, with PA-1 and in the experiment on SKOV3 was “inactive” throughout.

`CNC1CCCN(c2c(F)cc3c(=O)c(C(=O)O)cn(C4CC4)c3c2OC)C1` (configuration not stated): the Potency entry with C33A, with CAOV3, with CASKI, with Es-2, in the experiment on HeLa and in the experiment with Hek293T was “inactive” throughout. Moreover, the Potency result in the experiment on JEG-3, with OV90, in the experiment on PA-1 and in the experiment with SKOV3 was “inactive” each time.

Consider `CN1CCN(c2c(F)cc3c(=O)c(C(=O)O)cn(CCF)c3c2F)CC1`, for which the Potency result in the experiment on C33A, in the experiment on CAOV3, in the experiment on CASKI, in the experiment with Es-2, with HeLa and with Hek293T was “inactive” in each case. Moreover, the Potency result in the experiment with JEG-3, with OV90, in the experiment on PA-1 and in the experiment with SKOV3 was “inactive” each time.

Take `O=C(O)CSCC(=O)NC1CCSC1=O` (configuration not stated): the Potency result with C33A, in the experiment on CAOV3, in the experiment on CASKI, in the experiment with Es-2, in the experiment with HeLa and with Hek293T was “inactive” in each case. Besides, the Potency entry in the experiment with JEG-3, in the experiment with OV90, in the experiment on PA-1 and with SKOV3 was “inactive” in each case.

Regarding `O=C(NCC1CN(c2ccc(N3CCOCC3=O)cc2)C(=O)O1)c1ccc(Cl)s1` (configuration not stated), the Potency result in the experiment with C33A, in the experiment on CAOV3, in the experiment with CASKI, in the experiment on Es-2, with HeLa and with Hek293T was “inactive” each time. For the same molecule, the Potency result in the experiment with JEG-3, with OV90, in the experiment with PA-1 and in the experiment on SKOV3 was “inactive” in each case.

On to `COc1nc(N)nc2c1ncn2[C@@H]1O[C@H](CO)[C@@H](O)[C@@H]1O`, for which the Potency result with C33A, in the experiment on CAOV3, in the experiment with CASKI, in the experiment with Es-2, in the experiment on HeLa and with Hek293T was “inactive” throughout. Also, the Potency entry with JEG-3, with OV90, with PA-1 and in the experiment with SKOV3 was “inactive” each time.

As to `COc1ncnc(NS(=O)(=O)c2ccc(N)cc2)c1OC`, the Potency entry in the experiment on C33A, with CAOV3, in the experiment on CASKI, in the experiment on Es-2, with Hek293T and in the experiment on JEG-3 was “inactive” each time. The Potency result with OV90, in the experiment with PA-1 and in the experiment on SKOV3 was “inactive” throughout.
